Shown are actives, neighbours in structure and some others; about 10% of the full set was active somewhere.
Lamin A splicing: qHTS Assay for Modulators of Lamin A Splicing; actives 0.01% (n = 200,000); Potency, µM (doses to about 46.1 µM), without a hit: at the highest dose ratio change, negative = inhibition, hits mostly inhibitors; HeLa LMNA splicing GFP/RFP minigene ratio, 48 h; active means well fitted inhibition curve with a large enough effect in the signal ratio, with a control signal flat, not every such curve was filed as active; inconclusive means small, poorly fitted or top-dose-only effect, or effect the other way, or a change in a side signal; the % refers to the signal ratio; further: potency means the concentration at half of the fitted maximal effect
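S3 HeLa cells stably expressing lamin A-EGFP splicing minigene plus DsRed2, 600 cells/well, 48 h compound exposure at 37C. Laser-scanning cytometry; analysed as GFP (500-530 nm)/RFP (575-640 nm) total intensity ratio; 0.5% DMSO vehicle.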
ALDH1A1 inh: qHTS Assay for Inhibitors of Aldehyde Dehydrogenase 1 (ALDH1A1); Aldehyde dehydrogenase 1A1 (Homo sapiens), P00352; Purified ALDH1A1, NADH fluorescence, propionaldehyde substrate; Potency, µM (titrated, usually from 75.3 µM), for the others: top-dose activity, negative = inhibition, actives largely listed as inhibitors; actives 7.3% (n = 220,000); AID 1030, 2008;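 further: potency means the concentration at half of the fitted maximal effect; plate controls were no enzyme wells and a reference inhibitor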
HPGD block: qHTS Assay for Inhibitors of HPGD (15-Hydroxyprostaglandin Dehydrogenase); purified HPGD, NADH fluorescence kinetic, PGE2 substrate; Potency, µM, without a hit: at the highest dose activity change, negative = inhibition, most hits filed as inhibitors; actives 4.3% (n = 150,000); AID 894, 2007; further: potency means the concentration at half of the fitted maximal effect
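NADH formation kinetics: reaction with 30 uM PGE2 and 1 mM NAD+ (final), 20 nM enzyme, Tris-HCl pH 8 with Tween 20, after 15 min compound preincubation at room temperature. Fluorescence change, last versus first of five reads.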
12-hLO inh: qHTS Assay for Inhibitors of 12-hLO (12-human lipoxygenase); Polyunsaturated fatty acid lipoxygenase ALOX12 (Homo sapiens), P18054; purified 12-hLO, xylenol orange hydroperoxide absorbance; Potency, µM (top dose mostly 57.1 µM), inactives show top-dose activity change, negative = inhibition, usual class: inhibitors; actives 0.12% (n = 150,000); AID 1452, 2008; active means well fitted inhibition curve with a large enough effect; inconclusive means small, poorly fitted or top-dose-only effect; further: potency means the concentration at half of the fitted maximal effect; nearly all actives have a fitted effect of over 55% in size
Target sequence (P18054 whole entry, looked up): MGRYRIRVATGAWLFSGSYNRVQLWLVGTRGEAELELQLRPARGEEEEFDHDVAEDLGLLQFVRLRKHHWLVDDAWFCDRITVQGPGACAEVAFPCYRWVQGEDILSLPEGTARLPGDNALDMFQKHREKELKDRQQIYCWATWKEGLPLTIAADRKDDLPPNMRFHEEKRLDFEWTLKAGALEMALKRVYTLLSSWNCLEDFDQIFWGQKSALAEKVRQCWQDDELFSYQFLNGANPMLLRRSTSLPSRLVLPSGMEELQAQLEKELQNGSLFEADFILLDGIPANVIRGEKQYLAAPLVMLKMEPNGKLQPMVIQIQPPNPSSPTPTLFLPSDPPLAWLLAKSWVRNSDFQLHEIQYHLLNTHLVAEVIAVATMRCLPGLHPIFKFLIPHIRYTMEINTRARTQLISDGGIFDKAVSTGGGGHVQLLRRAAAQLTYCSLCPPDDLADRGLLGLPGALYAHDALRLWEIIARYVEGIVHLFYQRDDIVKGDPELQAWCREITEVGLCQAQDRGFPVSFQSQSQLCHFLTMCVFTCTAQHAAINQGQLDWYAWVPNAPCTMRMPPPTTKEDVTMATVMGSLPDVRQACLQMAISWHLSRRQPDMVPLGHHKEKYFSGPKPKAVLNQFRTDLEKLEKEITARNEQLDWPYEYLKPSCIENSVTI
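Xylenol orange chromogenic assay: hydroperoxide from 12hLO oxidises Fe(II), giving red-shifted Fe(III)-XO absorbance. Conditions: 150 nM enzyme, 40 uM arachidonic acid, 25 mM Hepes pH 7.0, 0.01% Triton X-100, 30 min, room temperature.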
PNC inhibitor: High Content Assay for Compounds that inhibit the Assembly of the Perinucleolar Compartment; PC3M PTB-GFP, PNC prevalence imaging, 16 h; active compounds read low; actives 3.1% (n = 140,000); activity change (PNC), negative = inhibition, % at 10 µM; AID 2417, 2010;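 active means readout at or below -70, meaning at least 70% loss of cells showing the perinucleolar compartment, a nuclear body marking cancer cells; inconclusive means readout between -30 and a set limit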;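 further: plate controls were DMSO wells for no effect and camptothecin positive control wells for full effect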
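PC3M cells stably expressing PTB-GFP, 750–1000 cells/well, treated 16 h at 37 °C with compound (23 nl of library stock), in duplicate. After paraformaldehyde fixation and Hoechst stain, imaged at 20x; PNC prevalence scored by image analysis.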
The depositor's hits bear a star; ? = inconclusive; · = not tested or not shown; [ ] = dose if it differs, or a comment. Unless noted, the call rests on the fitted dose curve; in most records, active means well fitted inhibition curve with a large enough effect (not every such curve was filed as active); inconclusive means small, poorly fitted or top-dose-only effect, or another doubt; inactive means no such curve, though single readings can be large or run the other way. Unless noted, on the % scale 0 is the no-effect control and ±100 the full control effect.

SMILES | Lamin A splicing | ALDH1A1 inh | HPGD block | 12-hLO inh | PNC inhibitor
C=CCN1C(=O)C2(NC(=O)c3ccccc3N2)c2ccccc21 (configuration not stated) | 8.0%[46 µM] | ? | · | · | ·
CCN=c1scc(-c2ccco2)n1/N=C/c1ccc(O)cc1 | -4.5% | 20µM* | ? | -13.7% | ?
Cn1c(=O)oc2cc(S(=O)(=O)N3CCCC(C(=O)NC4CCCc5ccccc54)C3)ccc21 (configuration not stated) | -20.6% | 2.8% | ? | -6.3% | -1.5
Cc1ccc(S(=O)(=O)N[C@@H](CCc2ccccc2)CC(=O)C(C)(C)C)cc1 | · | -17.3%[13.5 µM] | · | · | ·
COc1ccc(CCNC(=O)c2cc3ccccn3n2)c(OC)c1OC | 0.0% | 22.4µM* | ? | 0.9% | 9.3
Cc1ccc(Nc2nc(N)nc(CN3CCN(C)CC3)n2)cc1C | -7.2% | 9.3% | -4.6% | -0.1% | ?
COc1cc(C=O)ccc1OCCOCCOc1c(C)cc(Cl)cc1Cl | 6.6% | ? | ? | ? | 28.6
CCOc1ccc2nc(SCCNS(=O)(=O)c3ccccc3)sc2c1 | ? | 1.5% | -3.9% | -5.6% | -113.0*
CCCCCCC(=O)Nc1cc2c(C)cc(=O)oc2cc1C | -4.1% | 5.01µM* | -17.2% | 5.0% | -119.2*
S=c1[nH]nc(C2CCCCC2)n1/N=C/C=C/c1ccccc1 | 9.9% | 2.6% | 17.8µM* | ? | 63.5
COc1ccc2c(c1)C(=O)N(c1ccccc1)C(=O)C2 | ? | ? | ? | -4.1% | 19.0
c1ccc(CNC2=NCCCC2)cc1 | ? | 5.3% | · | -4.4% | -8.6
S=C(c1ccc(Cl)cc1)N1CCN(Cc2ccccc2)CC1 | · | -18.3% | · | · | ·
O=C(NC(CO)C(O)c1ccc([N+](=O)[O-])cc1)C(Cl)Cl (configuration not stated) | ? | -6.6% | -0.8% | 1.0% | ·
c1ccc(-n2nnnc2SCc2cccc3nsnc23)cc1 | ? | 14.1µM* | ? | -4.6% | -9.8
COCC(=O)N1CCC[C@@]2(CCN(C(=O)Nc3cccc(F)c3)C2)C1 | · | -0.4% | -0.3% | -2.1% | ·
C=CCn1c(O)c(N=Nc2ccccc2C)c2ccccc21 | -0.1%[46 µM] | 2.82µM* | · | · | ·
CCCn1c(=O)c2c(nc(Br)n2CCC)n(C)c1=O | 6.0% | -2.8% | -16.2% | -5.6% | 13.0
Cc1ccc(N=Cc2cccc(O)c2O)c(C)c1 | ? | ? | 3.16µM* | ? | ?
COc1ccccc1CNC(=O)Cc1csc2nc(-c3ccc(Cl)cc3)cn12 | -32.5%[46 µM] | · | · | · | ·
CC(C)c1ccc2nc3sc(C(=O)N4CCc5ccccc5C4)c(N)c3cc2c1 | 9.3% | -14.7% | 15.8µM* | -19.2% | 55.9
COCCn1nnnc1CN1CCSCC1 | -7.0%[46 µM] | 5.9% | · | · | ·
C=CCn1cc(C(=O)OC)c(=O)c2cc(S(=O)(=O)N3CCCCCC3)ccc21 | 2.4%[9.22 µM] | 14.1µM* | · | · | ·
O=C(COC(=O)C1CC2C=CC1C2)Nc1ccc2c(c1)OC(F)(F)O2 (configuration not stated) | -4.8% | ? | -14.3% | -7.7% | -100.0*
COc1ccc(N/N=C(C)/C(=N/O)C(=O)Nc2ccccc2)cc1 | -0.2%[9.22 µM] | 14.1µM* | · | · | ·
SMILES | Lamin A splicing | ALDH1A1 inh | HPGD block | 12-hLO inh | PNC inhibitor
CSc1ccccc1NC(=O)CSCc1ccc(C)cc1 | -1.6% | -16.3% | 15.8µM* | -3.7% | 25.5
CCOc1ccc(Oc2c(/C=N/NC(N)=O)c(C)nn2-c2ccccc2)cc1 | -9.0% | 31.6µM* | -8.1% | -10.0% | 23.9
O=C(O)Cn1c(SCc2cccc3ccccc23)nc2ccccc21 | 10.4% | 1.7% | 25.1µM* | 6.7% | 93.8
CCOc1ccccc1Oc1nc(C)nc2c1oc1ccccc12 | -36.0%[46 µM] | · | · | · | ·
CCN(CC)CCNC1=CC(=O)OC12CCCCC2 | 3.0% | 1.5% | -1.2% | -2.6% | -24.9
O=C(NC(=S)Nc1ccc(S(=O)(=O)Nc2nccs2)cc1)c1ccccc1 | -6.3% | 31.6µM* | -5.8% | -11.9% | ?
CCOC(=O)C1CCN(C(=O)C2c3ccccc3C(=O)N(C)C2c2ccc(OC)cc2)CC1 (configuration not stated) | 7.4% | 2.82µM* | -5.5% | 4.4% | -29.5
CCC[C@H]1C[C@H](C(=O)N[C@@H]([C@H]2O[C@@H](SC)[C@@H](O)[C@@H](O)[C@@H]2O)[C@H](C)Cl)N(C)C1 | -14.7% | 11.3%[20.9 µM] | -11.6% | -1.5%[25.6 µM] | ·
Cn1c(=O)c2c(nc(CN3CCN(CCO)CC3)n2CCc2ccccc2)n(C)c1=O | · | 28.2µM* | · | · | ·
COC(=O)CSc1nnc(CNC(=O)c2cccs2)n1-c1cc(OC)ccc1OC | 2.1% | 20µM* | · | -4.2% | 0.9
COC(=O)c1sccc1N/C=C(\C#N)S(=O)(=O)C(C)(C)C | 25.2%[46 µM] | ? | · | · | ·
CCCCNC(=O)CNC(=S)N(Cc1ccccc1F)C1CCCCC1 | 2.0%[46 µM] | 22.4µM* | · | · | ·
CCOC(=O)c1cc(-c2ccc(F)cc2)n(CCC(=O)Nc2cc(OC)cc(OC)c2)c1C | 3.7%[46 µM] | · | · | · | ·
Cn1c(-c2sc3cc(C(F)(F)F)cnc3c2-c2cccnc2)n[nH]c1=S | 3.3% | ? | 28.2µM* | 11.9% | 38.4
Fc1ccccc1NC(=S)Nc1cccc2cnccc12 | -4.8%[46 µM] | 17.8µM* | · | · | ·
N#Cc1ccc(CSc2nc(-c3cccs3)c3c(c2C(=O)O)CCCC3)cc1 | · | ? | 17.8µM* | -5.5% | ·
Cn1c(=O)[nH]c(=O)c2c1nc(SCCN1CCOCC1)n2CCCc1ccccc1 | 3.0% | -11.3% | 35.5µM* | 0.9% | ?
COc1ccc(C2C=C(C34CC5CC(CC(C5)C3)C4)NC(=S)N2)cc1OC (configuration not stated) | ? | 7.94µM* | -7.6% | -19.9% | -26.4
COC(=O)c1ccccc1NC(=O)c1sc(=S)n(C)c1N | 10.1% | 20µM* | 22.4µM* | -10.3% | ?
CC(=O)c1cc(C)oc1C | · | -23.9% | -22.2% | -4.5% | ·
O=C(NCCN1C(=O)C2C3C=CC(C3)C2C1=O)Nc1ccc(Br)cc1 (configuration not stated) | -3.5% | 11.2µM* | -10.7% | -3.8% | ?
Cn1c(N)nc2c(nc(OCc3ccccc3)n2[C@@H]2O[C@H](CO)[C@@H](O)[C@@H]2O)c1=O | · | 2.4%[13.5 µM] | 2.5% | -2.2%[11.4 µM] | ·
Cc1cc(OCC(=O)NC(C)C)cc(C)c1Cl | -10.9% | -5.8% | -22.8% | 1.9% | -100.0*
Cc1ccc(Cl)cc1NC(=O)c1cnn2c(C(F)F)cc(-c3ccccc3)nc12 | 6.7%[46 µM] | · | · | · | ·

Bioassay records from PubChem.
